SMILES strings stand for the structures. Screen size: about 50,000 compounds; about 800 (1.6%) showed an effect of 50% or more. Only a selection was taken, and strong results are over-represented in it overall.

In this experiment the target is Bcl-2-like protein 10 (Homo sapiens) (UniProt Q9HD36). The experiment in a line: Phenotype converters, Bcl-B/TR3 peptide binding displacement, primary biochemical FP (AID 1240).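 Also: 0% = Bcl-B with tracer peptide and DMSO and 100% = tracer peptide lacking Bcl-B.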 The settings on record: GST-Bcl-B / FITC-TR3 peptide fluorescence polarization; stronger effect = higher value; compound at 3.75 mg/L. A general note: Polarisation of emitted light reports the rotation of a fluorescent probe.
Chain of Bcl-2-like protein 10 (Homo sapiens) (Q9HD36 whole entry, looked up): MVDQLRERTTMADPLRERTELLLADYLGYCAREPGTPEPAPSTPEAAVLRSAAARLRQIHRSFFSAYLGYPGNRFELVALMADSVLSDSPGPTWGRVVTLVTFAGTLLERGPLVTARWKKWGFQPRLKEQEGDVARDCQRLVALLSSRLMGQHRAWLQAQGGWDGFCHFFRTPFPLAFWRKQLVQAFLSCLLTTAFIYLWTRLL
For the compound `CC(C)(C)OC(=O)C1C(=O)CC(C)(O)C(C(=O)OC(C)(C)C)C1c1ccccc1` (configuration not stated), the displacement is -1.3%.

In the case of `Cc1cc(OCCN2CCCC2)ccc1Cl`, the displacement was determined as -2.8%.

As to `Cc1cc([N+](=O)[O-])ccc1-c1ccc(C(=O)Nc2ccc(Cl)cn2)o1`, the displacement amounted to 50.1%.

Take `Cc1ccc(C2C(C(=O)c3cccs3)=C(O)C(=O)N2c2nncs2)cc1` (configuration not stated): the displacement amounted to 121%.

As to `COc1cc(/C=C2\SC(NC(C)=O)=NC2=O)cc(Br)c1OC`, the displacement is 11.8%.

Regarding `COc1cc(/C=C2\SC(N)=NC2=O)cc(Br)c1OC`, the displacement is -25.9%.

Consider `Nc1nc(Nc2nc(N3CCCC3)cc(C(F)(F)F)n2)cc(C(F)(F)F)n1`, for which the displacement is 12%.

Consider `O=c1c(C=NCc2cccs2)c(C(F)(F)F)[nH]n1-c1nc2ccccc2s1`, for which the displacement is -13.8%.

Take `Cc1ccc(NC(=O)COC(=O)c2ccn(C)n2)cc1`: the displacement came out at 13.5%.

In the case of `O=c1/c(=C/c2ccc(-c3ccc(Cl)cc3)o2)sc2nc3ccccc3n12`, the displacement came out at 10.9%.

Turning to `CCOC(=O)C1=C(O)/C(=C/c2cccc(Br)c2)SC1=Nc1ccc([N+](=O)[O-])cc1`, the displacement turned out to be 63.1%.

Regarding `COc1ccc(C=C2NC(=S)N(c3ccccc3)C2=O)c(OC)c1`, the displacement came to 3.7%.

For `Cc1ccc(NC(=S)NC(=O)c2ccccc2)cc1Br`, the displacement was 9%.

For the compound `COc1cc(NS(=O)(=O)c2ccc(C)cc2)cc(OC)c1O`, the displacement is 13.5%.

As for `COc1cccc(/C=C2\SC(=S)N(C3CCCCC3)C2=O)c1O`, the displacement came out at -3.3%.

Take `Cc1ccc2nsnc2c1NC(=O)c1ccc(-c2cccc([N+](=O)[O-])c2)o1`: the displacement turned out to be 105%.

For `COc1ccc(N(CC(=O)NC2CCCCC2)S(=O)(=O)c2ccccc2)cc1Cl`, the displacement was 7.2%.

As to `CCOC(=O)C1=C(C)N=c2s/c(=C\c3ccc(C)cc3)c(=O)n2C1c1cccc([N+](=O)[O-])c1` (configuration not stated), the displacement is 127%.

Take `Cc1ccc(Cl)c(OCC(O)Cn2c(C)nc3ccccc32)c1` (configuration not stated): the displacement was -11.5%.

Consider `CC1=Nc2ccccc2/C1=C\c1sc(=S)n(-c2cccc(F)c2)c1O`, for which the displacement came out at -1.7%.

Regarding `CC(=O)N1CCN(c2ccc(C(=O)c3ccccc3)cc2F)CC1`, the displacement is 0.4%.

As for `Cc1cc(/C=C2\C(=O)NC(=O)N(c3ccc4c(c3)OCO4)C2=O)c(C)n1-c1ccc(F)cc1`, the displacement stood at 8%.

Turning to `N#C/C(=C\c1ccc(-c2cccc(Cl)c2)o1)c1ccccc1`, the displacement is -6.4%.

As to `Cn1nnnc1SCC(=O)Nc1ccc2c(c1)oc1ccccc12`, the displacement was 87%.

Turning to `COc1ccc(OC)c(/C=C2\SC(N3CCCC3)=NC2=O)c1`, the displacement was -16.2%.

In the case of `Cc1cc(C)n(C2CC(=O)N(c3ccccc3)C2=O)n1` (configuration not stated), the displacement was determined as 0.8%.

In the case of `COc1cc([N+](=O)[O-])ccc1-c1ccc(/C=C(/C#N)C(=O)Nc2cccc(Br)c2)o1`, the displacement came out at 92.4%.

`O=C(CSc1nnnn1-c1ccccc1)Nc1ccccc1[N+](=O)[O-]`: the displacement was determined as 1.7%.

As to `COc1ccc(C2CC(C(F)(F)F)n3ncc(C(=O)NC(C)(C)C)c3N2)cc1` (configuration not stated), the displacement is 3.6%.

With `O=C1C2C(c3ccccc3)C=CC(c3ccccc3)C2C(=O)N1Cc1ccc(F)cc1` (configuration not stated), the displacement is -7.7%.

Turning to `CC(=O)Nc1cc(-c2nc3ccccc3s2)ccc1Cl`, the displacement was 11.6%.

In the case of `CSc1nc(N)c(C#N)c(-c2ccccc2)c1C#N`, the displacement came out at -11%.

Values taken from PubChem BioAssay AID1240 (Sanford-Burnham Center for Chemical Genomics, 2008).
